Test results from PubChem BioAssay (NCATS).
Records with an inconclusive call do not appear. Entries that show only a call come without a potency. The source made the active and inactive calls. Unless noted, the call rests on the fitted dose curve; in most records, active means well fitted curve in the direction sought with a large enough effect; inconclusive means small, poorly fitted or top-dose-only effect, or another doubt; inactive means no such curve, though single readings can be large; an effect the other way counts as inactive or inconclusive.

Experiments:
[1] = qHTS for Inhibitors of Plasmodium falciparum (GB4) proliferation (AID 504315); further: nearly all actives have a fitted effect of over 50% in size; further: potency means the concentration at half of the fitted maximal effect
Summary of the method: (§1)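 Erythrocytes infected with P. falciparum line (0.3% parasitemia, 2.5% hematocrit final) incubated with compounds 72 h at 37 °C, 5% CO2; SYBR Green lysis buffer added, fluorescence read next day. Normalized to 0.29 uM artemisinin and DMSO.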

[2] = qHTS for Inhibitors of Plasmodium falciparum (HB3) proliferation (AID 504318); further: nearly all actives have a fitted effect of over 60% in size
Summary of the method: as §1

[3] = qHTS for Inhibitors of Plasmodium falciparum (CP250) proliferation (AID 504320); further: potency means the concentration at half of the fitted maximal effect
Summary of the method: as §1

[4] = target: Atrial natriuretic peptide receptor 1 (Homo sapiens) (UniProt P16066); assay: Natriuretic polypeptide receptor (hNpr1) antagonism - Pilot CMLD screen (AID 1347052; calls by dose curve;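 further: cGMP level read as GloSensor luciferase luminescence after agonist stimulation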; further: potency means the concentration at half of the fitted maximal effect)
Atrial natriuretic peptide receptor 1 (Homo sapiens), sequence (P16066 whole entry, looked up): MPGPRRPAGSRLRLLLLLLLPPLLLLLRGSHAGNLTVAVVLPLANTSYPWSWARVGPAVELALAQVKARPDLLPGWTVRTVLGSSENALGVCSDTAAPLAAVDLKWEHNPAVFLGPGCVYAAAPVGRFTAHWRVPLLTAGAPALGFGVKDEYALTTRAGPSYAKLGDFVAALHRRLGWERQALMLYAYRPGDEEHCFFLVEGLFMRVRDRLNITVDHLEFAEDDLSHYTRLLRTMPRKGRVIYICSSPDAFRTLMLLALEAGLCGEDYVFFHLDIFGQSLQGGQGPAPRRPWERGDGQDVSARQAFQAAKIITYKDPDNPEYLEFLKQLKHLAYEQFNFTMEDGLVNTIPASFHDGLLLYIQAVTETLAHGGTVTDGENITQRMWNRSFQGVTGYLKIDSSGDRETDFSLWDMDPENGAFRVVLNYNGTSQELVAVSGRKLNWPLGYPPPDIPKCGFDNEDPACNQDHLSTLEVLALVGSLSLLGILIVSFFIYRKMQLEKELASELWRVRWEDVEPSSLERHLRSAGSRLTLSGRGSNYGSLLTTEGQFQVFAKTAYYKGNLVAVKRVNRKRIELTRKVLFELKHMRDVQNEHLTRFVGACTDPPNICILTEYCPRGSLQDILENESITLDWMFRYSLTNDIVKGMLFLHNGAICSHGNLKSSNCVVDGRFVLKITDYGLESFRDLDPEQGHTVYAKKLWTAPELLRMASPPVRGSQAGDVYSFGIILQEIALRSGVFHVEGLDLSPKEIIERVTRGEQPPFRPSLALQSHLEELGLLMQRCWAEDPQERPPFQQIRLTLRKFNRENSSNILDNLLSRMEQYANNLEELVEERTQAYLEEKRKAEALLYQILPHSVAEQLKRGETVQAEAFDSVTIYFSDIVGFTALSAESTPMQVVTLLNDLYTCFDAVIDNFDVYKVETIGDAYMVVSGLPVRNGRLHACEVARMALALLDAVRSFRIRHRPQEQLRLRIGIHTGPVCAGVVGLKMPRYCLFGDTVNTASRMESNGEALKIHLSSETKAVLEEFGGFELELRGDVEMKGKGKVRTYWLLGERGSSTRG

[5] = qHTS for Inhibitors of Plasmodium falciparum (7G8) proliferation (AID 504316); further: series mostly up to about 6.7 µM; nearly all actives have a fitted effect of over 65% in size
Summary of the method: as §1

Row | Compound | Potency [1] | Potency [2] | Potency [3] | Potency [4] | Potency [5] | outcome [4]
1 | COC(=O)C1=C(C)N(Cc2ccccc2)C(=NCCc2ccccn2)NC1c1cccc(C(F)(F)F)c1 (stereo unspecified) | 601 nM (active) | inactive | 849 nM (active) | inactive | – | –
2 | CCCNC(=O)OC[C@H]1O[C@H](CCON=C2C[C@@H](O)[C@@H](O)[C@@H]3[C@H]4C(=O)N(CC)C(=O)[C@@H]4CC[C@H]23)C=C[C@H]1Oc1ccc(OC)cc1 | inactive | – | inactive | inactive | inactive | –
3 | O=C1CCCC2=C1[C@H]1O[C@](c3ccsc3)(Cc3c1ccc1ccccc31)O2 | inactive | inactive | inactive | inactive | – | –
4 | N#CCCCS(=O)(=O)c1nnnn1-c1ccccc1 | inactive | inactive | inactive | inactive | – | –
5 | Cc1cc2c(nc1C)CCCCN2C[C@H](C)ON=C1[C@H]2CCn3c(=O)n(-c4ccccc4)c(=O)n3[C@@H]2[C@H](O)[C@@H]2O[C@H]12 | inactive | – | inactive | inactive | – | –
6 | O=C(NC(CC1=CCCCC1)c1ccc2ccccc2c1)C(F)(F)F (stereo unspecified) | inactive | inactive | inactive | inactive | – | –
7 | CC(C)=CCCC(C)=CC=CC1=CC2(C)CC1(C)C(C=C(C)CCC=C(C)C)CC2=O (stereo unspecified) | inactive | – | inactive | inactive | – | –
8 | CC1=C[C@]2(O[C@H](COc3ccccc3)C1)C(=O)N(C)c1ccccc12 | inactive | inactive | inactive | – | – | inactive
9 | CC1=CC[C@@H](COc2ccccc2)O[C@@]2(C1)C(=O)N(Cc1ccc(F)cc1)c1ccccc12 | inactive | – | inactive | inactive | – | –
10 | C[C@@H]1CC[C@H]2C(=O)N(Cc3ccccc3)C[C@H](O)CN2[C@@H]1c1ccc(Br)cc1 | 1690 nM (active) | – | inactive | 2990 nM (active) | – | –
